Screening data (PubChem BioAssay)
Most compounds without a hit are left out; they make up all but 4.8% or so of the library.
DAX1 inh-1 = DAX1 (NR0B1) inhibitors, primary screen, cell-based, HEK293, Gal4-DAX1, luciferase luminescence; Nuclear receptor subfamily 0 group B member 1 (Homo sapiens), P51843; HEK293 Gal4-DAX1 luciferase reporter; inhibition, % at 6.75 µM; hit rate 0.99% among 340,000; AID 504766, 2011;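 active = inhibition above the mean over all tested compounds plus 3 SD, cut at about 4.2% in these data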;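 also: 0% = DAX1-transfected cells with DMSO and 100% = empty-vector control cells with DMSO; inhibition shows as a rise in luminescence from relieved DAX1 repression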
Target sequence (P51843 207-470 limits assumed): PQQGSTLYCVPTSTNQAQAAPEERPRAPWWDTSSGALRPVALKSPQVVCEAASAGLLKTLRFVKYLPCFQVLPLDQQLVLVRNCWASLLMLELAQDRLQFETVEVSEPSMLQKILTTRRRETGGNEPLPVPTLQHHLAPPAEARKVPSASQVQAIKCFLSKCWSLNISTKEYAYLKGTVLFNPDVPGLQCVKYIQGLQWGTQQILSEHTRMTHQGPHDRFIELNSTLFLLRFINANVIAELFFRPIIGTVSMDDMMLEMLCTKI
hgDAF12 agonist = H. glycines DAF-12 receptor agonists, primary screen, cell-based, luminescence, HEK293, GAL4 fusion, UAS-luciferase; Nuclear hormone receptor DAF-12 (Heterodera glycines), GAL4 fusion; HEK293 GAL4-hgDAF12 UAS-luciferase reporter, agonist luminescence; normalized to butyrate control; activation, % at 6.8 µM; hit rate 1.8% among 370,000; AID 687014, 2013;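 active = activation above a cutoff set at the mean of all screened compounds plus 3 SD, cut at about 10% in these data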;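 also: 0% = DMSO wells and 100% = sodium butyrate wells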
SMARCA2 act = SMARCA2 (BRM) function activators, primary screen, cell-based, luminescence, high throughput; MG213 cells, MMTV-luciferase reporter, dexamethasone, overnight; activation, % at 9.1 µM; hit rate 1% among 370,000; in the data active = activation above about 7.8%;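 also: 0% = vehicle wells and 100% = reference activator wells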
DAX1 inh-2 = DAX1 (NR0B1) inhibitors on StAR promoter, primary screen, cell-based, luminescence, SF-1 (NR5A1), full-length DAX-1 | HEK293T StAR-luciferase reporter, SF-1/DAX-1 repression relief | inhibition, % at 6.8 µM | hit rate 1.1% among 370,000 | AID 652010, 2013;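 active = inhibition above the mean over all tested compounds plus 3 SD, cut at about 3.6% in these data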;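 also: 0% = DAX-1 cells with DMSO and 100% = cells lacking DAX-1 with DMSO; higher inhibition means more luminescence from relief of DAX-1 repression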
ssDAF-12 act = S. stercoralis DAF-12 nuclear receptor activators, primary screen, cell-based, luminescence, HEK293, GRIP1 co-expression, lit1-tk-luc; Nuclear hormone receptor DAF-12 (Strongyloides stercoralis); HEK293 ssDAF-12/GRIP1 lit1-tk-luc reporter; % of 3 µM dafachronic acid response; activation, % at 6.8 µM; hit rate 1% among 370,000;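 active = activation above the mean over all tested compounds plus 3 SD, cut at about 0.9% in these data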;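 also: 0% = DMSO-only wells and 100% = 3 µM delta7-dafachronic acid wells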
hcDAF12 agonist = H. contortus DAF-12 nuclear receptor activators, primary screen, cell-based, luminescence, HEK293, lit1-tk-luc reporter; HEK293 hcDAF-12 lit1-tk-luc reporter; 0% DMSO, 100% Δ7-dafachronic acid; activation, % at 6.8 µM; hit rate 1.4% among 370,000; AID 652067, 2013;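 active = activation above the mean of all tested compounds plus 3 SD, cut at about 5.5% in these data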;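 also: 100% = response to 3 µM Δ7-dafachronic acid high control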
* marks the source's active call; other numbers are inactive results; . = not tested or not shown.

SMILES	DAX1 inh-1	hgDAF12 agonist	SMARCA2 act	DAX1 inh-2	ssDAF-12 act	hcDAF12 agonist
O=C(Nc1ccc(NC(=O)C23CC4CC(CC(C4)C2)C3)cn1)c1ccco1	3.3	10.8*	3.1	1.4	0.8	3.2
O=S(=O)(NCc1ccccc1)NCc1cccc(C(F)(F)F)c1	4.7*	-2.1	2.2	0.2	-0.8	-2.6
Fc1ccccc1-c1n[nH]c(=S)n1N=Cc1ccc(OCc2ccccc2)cc1	.	3.2	-5.3	-0.4	-1.6	-2.6
COc1ccc(NC(=O)Nc2ncccc2C)cc1	0.8	8.6	1.0	0.1	0.1	0.4
Cc1cc(Cl)c2oc(C(=O)N(C)Cc3ccon3)c(C)c2c1	1.2	12.7*	1.3	1.5	-0.1	1.6
COc1cccc(NC(=O)COC(=O)Cc2ccc(Cl)cc2)c1	0.7	0.2	2.8	0.7	0.0	-0.2
CN(Cc1nc(-c2cccc(Cl)c2)no1)C1CCOCC1	0.3	12.0*	-2.1	2.0	-0.7	2.5
COc1cc(OC)cc(-c2csc(N3CCC(C(N)=O)CC3)n2)c1	.	3.6	.	.	-1.7	-0.8
Cc1nc(C)n(CC(=O)N2CCCC(C(=O)c3cccc4ccccc34)C2)n1 (stereo unspecified)	-0.4	11.5*	4.7	1.6	-0.1	1.2
C=CCn1c(COc2ccc(OC)cc2)nnc1SCn1nnc2ccccc2c1=O	2.1	-0.8	-0.1	-0.2	6.3*	-2.4
COc1cccc(NC(=O)n2nc(N)cc2-c2ccc(Cl)cc2)c1	-0.6	12.0*	-1.5	-0.6	-0.6	-0.1
Cc1cccc(NC(=O)CSc2cccc3cccnc23)c1C	0.9	-0.4	-2.3	-1.0	-0.7	-3.1
COC(=O)c1cc(-c2ccc(OC)cc2)n[nH]1	2.1	10.6*	4.4	0.1	-1.0	-0.4
C=CCN(C)C(C#CCCCC)c1ccccc1 (stereo unspecified)	.	5.0	.	.	-0.9	3.6
CCn1c(C(=O)OC)cc2c1ccn2-c1ccc(F)cc1	2.4	13.2*	-0.4	0.7	0.1	1.8
O=C(CSc1nccn1-c1cccc(Cl)c1)NC1CCCC1	-0.8	0.3	0.1	-1.6	-1.2	-1.8
N#Cc1ccc(C(=O)Oc2coc(CSc3ncccn3)cc2=O)cc1	.	2.7	.	.	0.0	0.7
CCOC(=O)c1c(CSC(=N)N)n(-c2ccccc2)c2cc(Br)c(OC(C)=O)cc12	4.3*	-1.1	-0.9	0.9	-0.7	-1.1
Cc1cc(C)cc(C(=O)OCC(=O)NCc2cccs2)c1	2.1	0.4	-1.7	0.2	-1.6	-3.1
COC(=O)C1CN(Cc2ccccc2)CCS(=O)(=O)N1Cc1ccc(C)cc1 (stereo unspecified)	.	-3.4	-0.7	-1.6	-1.7	-2.3
Cc1cc[n+](C2=C([O-])c3ccccc3C(=O)/C2=N\S(=O)(=O)c2cccs2)cc1C	4.5*	-2.6	1.5	-0.8	0.0	3.0
